Assay results reported in PubChem BioAssay (NCI).
About 79,000 compounds went through this panel and 15% of them were active in at least one assay; those are over-represented in the sample as a whole. Unmarked numbers belong to inactive results. Activity calls are given as the source filed them. Rule as the data show it: active = growth inhibition above about 70%; inactive = the rest.

Test: NCI Yeast Anticancer Drug Screen. Data for the rad50 strain (AID 155);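 also: 0% = growth of vehicle-only cultures of the same strain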
Settings: S. cerevisiae rad50 strain growth inhibition; at 50.0 µM; active compounds read high
In short: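 A DNA repair-deficient yeast mutant serves as the test organism; compound-induced growth inhibition is calculated against vehicle-treated cells.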

SMILES | growth inhibition
CCOc1ccccc1/C=C1\NC(=O)N(/C=C2\C(=O)Oc3ccccc3C2=O)C1=O | 93.7% (active)
CC(NNC(=S)N1CCCC1)c1ccc2ccccc2n1 (stereo not given) | 98% (active)
N#Cc1c(-c2ccc(Cl)cc2)c(C#N)c(=O)n(NS(=O)(=O)c2ccccc2)c1S | 39.6%
CC(C)/C=C1\CCOC1=O | 36.3%
c1ccc(Nc2nnc3nc(-c4ccccc4)c(-c4ccccc4)nn23)cc1 | 65.2%
O=C(NC(c1ccccc1)N1CCOCC1)c1ccccc1 (stereo not given) | 99% (active)
N[C@@H]1CCCC[C@@H]1N.O=C([O-])CN(CP(=O)([O-])[O-])CP(=O)([O-])[O-].[Pt+2] | 99.5% (active)
C/C=C\C(/C=C/C)(C(=O)OCCN(C)C)C(/C=C\C)(/C=C/C)C(=O)OCCN(C)C (stereo not given) | 98% (active)
COc1ccc(CCNC(=S)/N=C\C(C(=O)c2ccccc2)=C(\O)c2ccccc2)cc1OC | 99% (active)
Cc1ccccc1C1SCc2nc3ccccc3n21 (stereo not given) | -17.1%
O=C(Nc1ccc(Cl)cc1)Nc1nnc(/C=C/c2ccc(Cl)c(Cl)c2)o1 | -6.15%
Cc1c(CCCl)c(N=[N+]=[N-])n2c(nc3ccccc32)c1C#N | 83.8% (active)
O=C(OCCCC(C(=O)c1ccccc1)=P(c1ccccc1)(c1ccccc1)c1ccccc1)c1ccccc1 | 84.8% (active)
O=C(c1ccccc1)c1ccc(Cl)cc1 | 66.2%
O=C1C(C(O)(C(F)(F)Cl)C(F)(F)Cl)CCCC1C(O)(C(F)(F)Cl)C(F)(F)Cl (stereo not given) | 99.7% (active)
CCN(CC)C(=S)N=Nc1c(O)[nH]c2ccccc12 | 82.5% (active)
c1csc(-c2nnc(C34CC5CC(CC(C5)C3)C4)o2)c1 | 61.5%
C/C(O)=C(/C=N/C(=S)Nc1ccc(S(N)(=O)=O)cc1)C(=O)Nc1ccccc1C | 79.7% (active)
CC(C)(Oc1ccc(-c2cccc3ccccc23)cc1)C(=O)O | 58.3%
CCc1scc(C)[n+]1CC(=O)c1cccc([N+](=O)[O-])c1 | -6.25%

SMILES | growth inhibition
O=C1CCC(C(c2ccccc2)(c2ccccc2)c2ccccc2)CC1=O (stereo not given) | -11.1%
Clc1ccc(C2SCc3nc4ccccc4n32)cc1Cl (stereo not given) | 97.2% (active)
OC(CBr)c1c(Br)ccc2ccccc12 (stereo not given) | 53.6%
O=C1OC(c2cccc(Cl)c2)Sc2ccccc21 (stereo not given) | 51.7%
c1ccc(N2CCN(c3ccccc3)C2Cc2c[nH]c3ccccc23)cc1 | 99.2% (active)
CC(=O)c1sc(Nc2ccc(Cl)c(Cl)c2)nc1C | 95% (active)
Cc1ncn(-c2ccccc2O)c1C | -10.3%
C[n+]1c(/C=C/c2ccc(N3CCCC3)cc2)sc2ccccc21 | 98.6% (active)
COc1ccc(-c2c(C#N)c(S)n(NS(=O)(=O)c3ccc(C)cc3)c(=O)c2C#N)cc1 | 28.8%
N#Cc1c(-c2ccc(Cl)c(Cl)c2)c(-c2ccc(Cl)c(Cl)c2)nn(CCO)c1=O | 97.8% (active)
NCc1ccc(O)c(O)c1O | 14.9%
C[CH2][Sn]([CH2]C)([O]C(=O)c1cc(OC)c(OC)c(OC)c1)[O][Sn]([CH2]C)([CH2]C)[O]C(=O)c1cc(OC)c(OC)c(OC)c1 | 1.2%
C=CCNCCC1CCCCCC1 | 96.6% (active)
Cc1ccc(/C=C/C(=O)/C=C/c2ccc(C)o2)o1 | 65.8%
CCCC(=O)c1cc(O)c(O)c(CN(C)Cc2cc(Cl)cc(C)c2O)c1O | 55%
COC(=O)/C(C#N)=C/c1cc(OC)c(O)cc1Br | 48.6%
O=C(/C=C/c1ccccc1)CCN1CCOCC1 | 91.3% (active)
c1cc2c(c3c1CN(C1CCCCC1)CO3)OCN(C1CCCCC1)C2 | -11%
CSc1nc2ccccc2s1 | 24.1%
CC1(C)CC(=O)C(CSC(=O)c2ccccc2)=C(O)C1 | -13.9%
